# PubChem BioAssay (NCATS)
# Records with an inconclusive call do not appear. Where a call stands in place of a potency, no number is given. Values without a mark were called inactive. Activity calls are given as the source filed them. The call rests on the fitted dose curve; in most records, active means well fitted inhibition curve with a large enough effect; inconclusive means small, poorly fitted or top-dose-only effect; inactive means flat fitted curve, though single readings scatter.
# Experiments:
# NIH3T3 = assay: Cytotoxic Profiling of Annotated Libraries Using Quantitative High-Throughput Screening (AID 1296008); conditions: Five cell lines viability, CellTiter-Glo ATP luminescence, 48-72 h; max response: hits give low values
# How it was run: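 Cytotoxicity was measured as CellTiter-Glo ATP luminescence, read after 10 min at room temperature. Compound treatment of the cells lasted 48 or 72 hr at 37 degrees Celsius in a qHTS format.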
# HACAT = assay: qHTS assay to identify novel small-molecules to repurpose for Merkel cell carcinoma treatment (AID 1296009); conditions: MCC and control cell lines, CellTiter-Glo viability, 72 h; series mostly up to 44.8 µM
# How it was run: (§1)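 Cell viability measured by CellTiter-Glo following 72 hr compound treatment at 37 degree celsius, with NPC and MIPE libraries tested in 8- and 11-point concentration series.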
# HEK293T = assay: as above; conditions: MCC and control cell lines, CellTiter-Glo viability, 72 h; at 44.8 µM (top of the series) unless noted
# How it was run: as §1
# MCC-13 = assay: as above; conditions: MCC and control cell lines, CellTiter-Glo viability, 72 h; series mostly up to 46 µM
# How it was run: as §1
# MCC-26 = assay: as above; conditions: MCC and control cell lines, CellTiter-Glo viability, 72 h; series mostly up to 46 µM
# How it was run: as §1
# MKL-1 = assay: as above; conditions: MCC and control cell lines, CellTiter-Glo viability, 72 h; series mostly up to 46 µM
# How it was run: as §1
# MKL-2 = assay: as above; conditions: MCC and control cell lines, CellTiter-Glo viability, 72 h; series mostly up to 46 µM
# How it was run: as §1
# UISO = assay: as above; conditions: MCC and control cell lines, CellTiter-Glo viability, 72 h; series mostly up to 46 µM
# How it was run: as §1
# WaGa = assay: as above; conditions: MCC and control cell lines, CellTiter-Glo viability, 72 h; series mostly up to 46 µM
# How it was run: as §1
# Further: nearly all actives have a fitted effect of over 60% in size.
structure (smiles),measurement,setting,value
CC(C)c1cc(C(=O)N2CC[C@H](NC(=O)C3CC3)C2)n[nH]1,max response,NIH3T3,-25.5%
same,Potency,HACAT,inactive
C=C1C[C@@]23CCC4[C@@](C)(CCC[C@@]4(C)C(=O)OC)C2CC[C@@H]1C3 (stereo partly specified),max response,NIH3T3,0.656%
same,Potency,HACAT,inactive
same,outcome,HEK293T,inactive
O=C(Nc1c(-c2cccs2)nc2ccccn12)c1ccc(Cl)cc1,max response,NIH3T3,-0.375%
same,Potency,HACAT,inactive
OCc1ccc(O[C@@H]2O[C@H](CO)[C@@H](O)[C@H](O)[C@H]2O)cc1,max response,NIH3T3,2.54%
same,Potency,HACAT,inactive
CC(C)N(CCCCOCC(=O)NS(C)(=O)=O)c1cnc(-c2ccccc2)c(-c2ccccc2)n1,max response,NIH3T3,-0.443%
same,Potency,HACAT,inactive
same,outcome,HEK293T,inactive
C[C@@H]1O[C@@H](O[C@@H]2[C@@H](O)[C@H](O[C@H]3CC[C@@]4(C)C(CC[C@]5(C)C4CC=C4[C@@H]6CC(C)(C)CC[C@]6(C(=O)O[C@@H]6O[C@H](CO)[C@@H](O)[C@H](O)[C@H]6O)CC[C@]45C)C3(C)C)O[C@H](C(=O)O)[C@H]2O)[C@H](O)[C@H](O)[C@H]1O (stereo partly specified),max response,NIH3T3,4.82%
same,outcome,HACAT,inactive [at 9.27 µM]
C[C@@H]1O[C@@H](O[C@H]2[C@@H]3C=CO[C@@H](O[C@@H]4O[C@H](CO)[C@@H](O)[C@H](O)[C@H]4O)[C@@H]3[C@@]3(CO)O[C@@H]23)[C@H](OC(=O)/C=C/c2ccccc2)[C@H](O)[C@H]1O,max response,NIH3T3,-1.15%
same,Potency,HACAT,inactive
CC(C)c1cccc2c(-c3ccccc3)cc(-c3ccc(-c4ccc(C(=O)O)cc4)[nH]3)nc12,max response,NIH3T3,-3.94%
same,Potency,HACAT,inactive
CC(C)=CCC/C(C)=C/CC/C(C)=C/COC1OC(COC2OCC(OC3OCC(O)C(O)C3O)C(O)C2O)C(O)C(OC2OC(C)C(OC3OC(C)C(OC4OCC(OC5OC(C)C(O)C(O)C5O)C(O)C4O)C(O)C3O)C(O)C2O)C1O (stereo unspecified),max response,NIH3T3,-0.843%
same,outcome,HACAT,inactive [at 9.27 µM]
COc1cc(OC)cc(C(=O)Nc2ccc(Cl)c(-c3nc4ccc(N(C)C)cc4[nH]3)c2)c1,max response,NIH3T3,-0.734%
same,Potency,HACAT,inactive
CCC(C(=O)O)c1ccc(N2Cc3ccccc3C2=O)cc1 (stereo unspecified),max response,NIH3T3,3.06%
same,Potency,HACAT,inactive
same,outcome,MCC-13,inactive
same,outcome,MCC-26,inactive
same,Potency,MKL-1,inactive
same,Potency,MKL-2,inactive
same,Potency,UISO,inactive
same,Potency,WaGa,inactive
CC1(C)C[C@H](O)C[C@@]2(C)OC(=O)C=C12,max response,NIH3T3,2.91%
same,outcome,HEK293T,inactive [at 92 µM]
Cc1cc(=O)oc2c(C=O)c(O)ccc12,max response,NIH3T3,-0.325%
same,outcome,HEK293T,inactive
COc1c2c(c(CO)c3c1C(=O)OC3)OC1(C)CCC3(O)C(C)(C)OC(=O)CCC3(C)C1C2 (stereo unspecified),max response,NIH3T3,-8.25%
same,outcome,HEK293T,inactive [at 17.4 µM]
